Data published in the supplement of paper PMC6411743.
± gives the standard deviation of the averaged measurements. Targets with the largest changes are over-represented here; the source holds about 6,500 in all.

Compound: Nc1ncnc2c1ncn2[C@@H]1O[C@H](COP(=O)(O)OP(=O)(O)OP(=O)(O)O)[C@@H](O)[C@H]1O [adenosine triphosphate]
Test: NP40-soluble protein abundance relative to vehicle (solubility fold change) (ratio); higher = more soluble protein in presence of ATP
How it was run: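 Across three independent experiments, values are fold changes against the detergent-processed vehicle for each replicate, based on vsn-normalised intensities. The samples were Jurkat crude lysate treated with eight concentrations (0.1 to 10 mM) for 10 min at room temperature and then 3 min at 37 °C. Lysate was solubilised with 0.8% NP40 and benzonase, ultracentrifuged, and the supernatant analysed by TMT-labelled LC-MS/MS.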

Chain of UniProt Q7Z5K2 (Q7Z5K2 whole entry): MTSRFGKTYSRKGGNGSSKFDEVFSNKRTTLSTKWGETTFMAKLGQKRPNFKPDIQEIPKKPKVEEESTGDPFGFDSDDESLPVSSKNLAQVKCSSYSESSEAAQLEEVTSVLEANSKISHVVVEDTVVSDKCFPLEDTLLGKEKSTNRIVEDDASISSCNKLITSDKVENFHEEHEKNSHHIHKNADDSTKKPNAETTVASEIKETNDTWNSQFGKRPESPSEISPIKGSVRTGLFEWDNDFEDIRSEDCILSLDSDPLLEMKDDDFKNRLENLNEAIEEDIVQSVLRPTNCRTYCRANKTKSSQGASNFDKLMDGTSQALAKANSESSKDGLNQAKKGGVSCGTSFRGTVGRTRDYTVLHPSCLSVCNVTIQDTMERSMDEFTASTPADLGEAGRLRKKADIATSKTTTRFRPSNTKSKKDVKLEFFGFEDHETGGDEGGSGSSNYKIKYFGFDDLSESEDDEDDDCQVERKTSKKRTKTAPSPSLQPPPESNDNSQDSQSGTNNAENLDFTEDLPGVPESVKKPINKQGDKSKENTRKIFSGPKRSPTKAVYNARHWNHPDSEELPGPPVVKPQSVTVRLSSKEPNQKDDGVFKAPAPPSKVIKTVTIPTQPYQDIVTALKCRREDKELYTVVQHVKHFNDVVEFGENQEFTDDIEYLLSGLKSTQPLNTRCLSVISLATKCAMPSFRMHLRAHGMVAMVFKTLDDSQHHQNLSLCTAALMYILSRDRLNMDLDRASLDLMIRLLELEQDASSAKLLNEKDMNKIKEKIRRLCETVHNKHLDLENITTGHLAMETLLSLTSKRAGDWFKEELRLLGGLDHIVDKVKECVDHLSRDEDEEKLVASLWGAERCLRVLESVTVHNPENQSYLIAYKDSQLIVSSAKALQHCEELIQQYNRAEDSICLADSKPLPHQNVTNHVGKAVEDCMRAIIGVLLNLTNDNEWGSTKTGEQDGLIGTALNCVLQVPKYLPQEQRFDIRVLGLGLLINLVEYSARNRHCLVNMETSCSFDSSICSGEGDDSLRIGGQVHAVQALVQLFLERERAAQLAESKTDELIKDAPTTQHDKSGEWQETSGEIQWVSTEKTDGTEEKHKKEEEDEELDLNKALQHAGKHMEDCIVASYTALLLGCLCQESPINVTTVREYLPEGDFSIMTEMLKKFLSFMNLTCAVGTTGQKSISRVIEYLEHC
Chain of UniProt Q8N8A6 (Q8N8A6 whole entry): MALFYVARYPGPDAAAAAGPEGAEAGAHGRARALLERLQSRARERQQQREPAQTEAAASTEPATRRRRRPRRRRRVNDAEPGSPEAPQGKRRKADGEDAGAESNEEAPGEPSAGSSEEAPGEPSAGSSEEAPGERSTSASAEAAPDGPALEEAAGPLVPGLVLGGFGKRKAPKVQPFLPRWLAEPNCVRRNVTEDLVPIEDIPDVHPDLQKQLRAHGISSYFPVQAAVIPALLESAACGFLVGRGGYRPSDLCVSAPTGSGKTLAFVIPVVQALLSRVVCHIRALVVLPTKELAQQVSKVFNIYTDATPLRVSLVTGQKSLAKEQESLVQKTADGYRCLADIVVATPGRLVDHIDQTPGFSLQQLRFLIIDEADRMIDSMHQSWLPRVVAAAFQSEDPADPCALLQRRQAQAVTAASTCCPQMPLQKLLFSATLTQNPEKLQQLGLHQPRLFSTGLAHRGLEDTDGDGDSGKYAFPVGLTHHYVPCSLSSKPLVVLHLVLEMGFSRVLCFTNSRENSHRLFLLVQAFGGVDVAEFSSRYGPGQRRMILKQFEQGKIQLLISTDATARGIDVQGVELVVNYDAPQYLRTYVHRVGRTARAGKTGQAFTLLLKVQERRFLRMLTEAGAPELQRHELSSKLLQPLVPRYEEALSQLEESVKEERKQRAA
Chain of UniProt Q3MII6 (Q3MII6 whole entry): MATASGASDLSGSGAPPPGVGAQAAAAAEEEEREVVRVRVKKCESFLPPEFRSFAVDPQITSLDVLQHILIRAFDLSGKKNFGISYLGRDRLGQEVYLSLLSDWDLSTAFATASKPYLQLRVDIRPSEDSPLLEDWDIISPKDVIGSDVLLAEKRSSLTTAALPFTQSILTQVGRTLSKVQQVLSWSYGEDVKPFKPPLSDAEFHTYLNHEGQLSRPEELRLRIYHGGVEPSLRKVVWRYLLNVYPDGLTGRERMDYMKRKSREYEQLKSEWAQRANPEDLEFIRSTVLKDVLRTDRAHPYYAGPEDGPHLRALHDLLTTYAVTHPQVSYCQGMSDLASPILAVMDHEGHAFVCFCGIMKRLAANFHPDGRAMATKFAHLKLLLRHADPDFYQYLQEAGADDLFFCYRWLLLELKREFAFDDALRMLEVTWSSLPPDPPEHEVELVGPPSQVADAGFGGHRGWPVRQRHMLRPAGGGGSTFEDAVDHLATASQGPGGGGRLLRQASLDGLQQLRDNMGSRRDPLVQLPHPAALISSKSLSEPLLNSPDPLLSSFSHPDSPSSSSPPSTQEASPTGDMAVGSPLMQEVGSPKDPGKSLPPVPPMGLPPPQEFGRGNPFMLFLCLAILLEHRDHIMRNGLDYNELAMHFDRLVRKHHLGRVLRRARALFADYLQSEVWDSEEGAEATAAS
Chain of UniProt Q12872 (Q12872 whole entry): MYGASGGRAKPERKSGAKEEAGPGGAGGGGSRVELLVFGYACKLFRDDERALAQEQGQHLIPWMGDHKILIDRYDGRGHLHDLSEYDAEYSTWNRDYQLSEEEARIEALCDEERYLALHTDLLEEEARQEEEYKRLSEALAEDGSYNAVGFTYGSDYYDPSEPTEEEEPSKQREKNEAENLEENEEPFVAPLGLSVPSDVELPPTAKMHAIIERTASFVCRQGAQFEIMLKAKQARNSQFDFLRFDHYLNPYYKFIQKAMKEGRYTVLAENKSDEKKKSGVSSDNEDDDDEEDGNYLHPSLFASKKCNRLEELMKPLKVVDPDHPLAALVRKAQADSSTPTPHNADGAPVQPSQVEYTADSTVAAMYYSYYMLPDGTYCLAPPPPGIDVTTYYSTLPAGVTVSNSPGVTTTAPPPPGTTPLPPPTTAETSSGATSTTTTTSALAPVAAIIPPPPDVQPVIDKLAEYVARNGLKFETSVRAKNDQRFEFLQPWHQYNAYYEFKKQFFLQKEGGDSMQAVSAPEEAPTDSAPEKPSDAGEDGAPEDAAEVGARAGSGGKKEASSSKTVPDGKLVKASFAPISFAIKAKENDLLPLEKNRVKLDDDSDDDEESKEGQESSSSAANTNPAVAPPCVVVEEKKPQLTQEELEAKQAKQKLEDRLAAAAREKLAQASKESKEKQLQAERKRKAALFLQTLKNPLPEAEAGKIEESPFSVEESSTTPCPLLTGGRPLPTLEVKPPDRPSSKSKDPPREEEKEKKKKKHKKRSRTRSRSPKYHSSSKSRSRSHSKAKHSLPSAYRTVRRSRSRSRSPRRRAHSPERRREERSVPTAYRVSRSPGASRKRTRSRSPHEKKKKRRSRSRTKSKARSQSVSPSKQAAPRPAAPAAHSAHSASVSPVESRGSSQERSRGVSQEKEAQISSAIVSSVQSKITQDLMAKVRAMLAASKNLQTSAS
Chain of UniProt Q7L590 (Q7L590 whole entry, one chain of several): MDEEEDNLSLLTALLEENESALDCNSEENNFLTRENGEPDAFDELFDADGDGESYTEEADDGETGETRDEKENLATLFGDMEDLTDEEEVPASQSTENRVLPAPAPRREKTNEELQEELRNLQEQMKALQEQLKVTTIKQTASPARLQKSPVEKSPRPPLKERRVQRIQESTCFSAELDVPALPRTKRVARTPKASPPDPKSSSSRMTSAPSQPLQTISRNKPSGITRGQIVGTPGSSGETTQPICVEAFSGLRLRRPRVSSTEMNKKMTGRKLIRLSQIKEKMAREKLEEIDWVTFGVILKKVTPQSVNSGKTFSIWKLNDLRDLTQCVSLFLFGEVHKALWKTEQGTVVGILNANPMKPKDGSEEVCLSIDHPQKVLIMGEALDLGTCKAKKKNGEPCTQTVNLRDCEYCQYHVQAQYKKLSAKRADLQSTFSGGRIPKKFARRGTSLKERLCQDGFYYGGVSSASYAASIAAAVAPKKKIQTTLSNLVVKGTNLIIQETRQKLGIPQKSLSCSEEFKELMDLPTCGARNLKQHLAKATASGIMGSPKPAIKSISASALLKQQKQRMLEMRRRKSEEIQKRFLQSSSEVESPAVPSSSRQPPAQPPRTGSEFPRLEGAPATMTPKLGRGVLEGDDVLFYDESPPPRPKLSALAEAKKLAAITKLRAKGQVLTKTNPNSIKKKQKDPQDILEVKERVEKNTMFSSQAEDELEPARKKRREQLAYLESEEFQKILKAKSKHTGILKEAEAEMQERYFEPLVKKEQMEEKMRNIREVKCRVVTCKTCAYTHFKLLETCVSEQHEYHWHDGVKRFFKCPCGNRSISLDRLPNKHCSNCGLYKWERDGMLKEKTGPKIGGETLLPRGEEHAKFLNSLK
Chain of UniProt Q8N3Z6 (Q8N3Z6 whole entry): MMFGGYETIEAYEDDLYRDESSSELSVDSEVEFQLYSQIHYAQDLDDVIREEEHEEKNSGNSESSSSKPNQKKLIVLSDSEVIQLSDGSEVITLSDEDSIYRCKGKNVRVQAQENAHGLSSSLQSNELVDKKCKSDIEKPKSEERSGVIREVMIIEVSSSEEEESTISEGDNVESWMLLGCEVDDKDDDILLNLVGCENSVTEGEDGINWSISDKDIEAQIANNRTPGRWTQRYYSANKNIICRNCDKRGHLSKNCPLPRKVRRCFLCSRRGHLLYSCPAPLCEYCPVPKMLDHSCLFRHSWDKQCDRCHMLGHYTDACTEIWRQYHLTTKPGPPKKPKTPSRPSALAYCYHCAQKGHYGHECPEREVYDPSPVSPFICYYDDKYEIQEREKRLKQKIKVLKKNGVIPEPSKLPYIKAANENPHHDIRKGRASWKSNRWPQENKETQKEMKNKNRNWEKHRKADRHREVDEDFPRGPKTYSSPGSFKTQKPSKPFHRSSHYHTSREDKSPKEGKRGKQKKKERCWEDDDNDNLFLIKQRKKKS

Target	NP40-soluble protein abundance (concentration: 1mM)	NP40-soluble protein abundance (concentration: 2mM)	NP40-soluble protein abundance (concentration: 4mM)	NP40-soluble protein abundance (concentration: 6mM)	NP40-soluble protein abundance (concentration: 8mM)	NP40-soluble protein abundance (concentration: 10mM)
THOC5 (UniProt Q13769)	1.53 ± 0.054	1.68 ± 0.11	2.01 ± 0.17	2.23 ± 0.28	2.52 ± 0.27	2.52 ± 0.29
UniProt Q641Q2|F8W7U3|Q641Q2-2	0.968 ± 0.057	0.9815 ± 0.0096	0.938 ± 0.033	0.94 ± 0.094	0.895 ± 0.05	0.896 ± 0.047
PDCD7 (UniProt Q8N8D1)	1.22 ± 0.14	1.24 ± 0.058	1.48 ± 0.099	1.48 ± 0.024	1.49 ± 0.13	1.76 ± 0.16
UniProt Q8NG08|F5H1I4	1.05 ± 0.18	1.06 ± 0.12	1.09 ± 0.16	0.955 ± 0.13	0.984 ± 0.066	1.01 ± 0.1
TBC1D25 (UniProt Q3MII6)	0.982 ± 0.059	1.04 ± 0.11	1.05 ± 0.16	0.962 ± 0.095	1.01 ± 0.14	1 ± 0.15
THOC7 (UniProt Q6I9Y2)	1.4 ± 0.11	1.5 ± 0.15	1.73 ± 0.19	1.95 ± 0.38	2.12 ± 0.2	2.03 ± 0.26
UniProt Q7Z5K2|Q7Z5K2-3	1.02 ± 0.011	0.995 ± 0.018	0.993 ± 0.011	1.01 ± 0.026	1.014 ± 0.0065	0.987 ± 0.029
UniProt Q13247|Q13247-3	1.84 ± 0.25	1.98 ± 0.19	2 ± 0.21	2.28 ± 0.23	2.17 ± 0.17	2.15 ± 0.25
LARP1 (UniProt Q6PKG0)	0.939 ± 0.062	0.988 ± 0.065	1.06 ± 0.059	1.2 ± 0.069	1.22 ± 0.043	1.33 ± 0.065
UniProt Q7Z2T5	1.09 ± 0.05	1.16 ± 0.051	1.27 ± 0.013	1.39 ± 0.023	1.55 ± 0.018	1.69 ± 0.051
TTC19 (UniProt Q6DKK2)	0.971 ± 0.078	0.922 ± 0.037	0.973 ± 0.043	0.923 ± 0.04	0.985 ± 0.038	0.865 ± 0.094
UniProt Q14677|Q14677-3	1.04 ± 0.042	1.05 ± 0.02	1.04 ± 0.028	1.11 ± 0.027	1.07 ± 0.033	1.09 ± 0.055
CEP135 (UniProt Q66GS9)	0.983 ± 0.041	0.966 ± 0.026	0.964 ± 0.038	0.956 ± 0.036	0.972 ± 0.029	0.989 ± 0.047
UniProt Q32P28|Q32P28-3|Q32P28-4	1.13 ± 0.023	1.15 ± 0.025	1.2 ± 0.077	1.19 ± 0.043	1.22 ± 0.051	1.198 ± 0.0094
Q5VVD7|Q8IWE5 (UniProt Q8IWE5)	0.929 ± 0.047	0.998 ± 0.048	0.932 ± 0.04	0.953 ± 0.036	0.95 ± 0.04	0.955 ± 0.03
DDX51 (UniProt Q8N8A6)	1.25 ± 0.021	1.38 ± 0.085	1.65 ± 0.15	1.9 ± 0.22	2.05 ± 0.18	2.29 ± 0.27
UniProt Q8N6N3|Q8N6N3-2	0.865 ± 0.1	0.81 ± 0.041	0.869 ± 0.13	0.822 ± 0.051	0.779 ± 0.12	0.817 ± 0.063
PCGF5 (UniProt Q86SE9)	0.922 ± 0.16	1.01 ± 0.056	0.981 ± 0.15	0.987 ± 0.087	0.954 ± 0.11	1.07 ± 0.037

Target	NP40-soluble protein abundance (concentration: 1mM)	NP40-soluble protein abundance (concentration: 2mM)	NP40-soluble protein abundance (concentration: 4mM)	NP40-soluble protein abundance (concentration: 6mM)	NP40-soluble protein abundance (concentration: 8mM)	NP40-soluble protein abundance (concentration: 10mM)
LYPLAL1 (UniProt Q5VWZ2)	0.942 ± 0.077	0.936 ± 0.066	0.892 ± 0.048	0.879 ± 0.12	0.883 ± 0.03	0.904 ± 0.057
UniProt Q86Y56	0.992 ± 0.076	0.985 ± 0.067	0.954 ± 0.036	0.917 ± 0.082	0.937 ± 0.046	0.976 ± 0.052
UniProt Q86W42|Q86W42-2	1.59 ± 0.18	1.69 ± 0.05	2 ± 0.087	2.16 ± 0.071	2.47 ± 0.094	2.55 ± 0.19
MDC1 (UniProt Q14676)	1.45 ± 0.11	1.57 ± 0.11	1.74 ± 0.13	1.89 ± 0.18	1.88 ± 0.13	1.99 ± 0.15
UniProt Q6NW34|Q6NW34-2	0.863 ± 0.078	0.831 ± 0.11	0.792 ± 0.15	0.892 ± 0.11	0.84 ± 0.14	0.785 ± 0.21
GRAMD4 (UniProt Q6IC98)	1.01 ± 0.02	0.998 ± 0.02	0.994 ± 0.035	1.02 ± 0.031	1.02 ± 0.025	1.01 ± 0.02
UniProt Q13642-1|Q13642-4|Q13642-5	0.979 ± 0.17	0.968 ± 0.11	0.956 ± 0.098	0.926 ± 0.091	0.979 ± 0.12	0.983 ± 0.064
UniProt Q8TCD5|J3KRC4	1 ± 0.021	1.02 ± 0.04	1.01 ± 0.057	0.942 ± 0.15	1.01 ± 0.11	0.954 ± 0.091
ZCCHC7 (UniProt Q8N3Z6)	1.02 ± 0.19	1.2 ± 0.026	1.34 ± 0.021	1.48 ± 0.018	1.51 ± 0.15	1.79 ± 0.044
UniProt Q15906|Q15906-2	1.13 ± 0.12	1.13 ± 0.092	1.22 ± 0.12	1.27 ± 0.23	1.24 ± 0.12	1.26 ± 0.13
ZNF579 (UniProt Q8NAF0)	0.954 ± 0.03	1.06 ± 0.12	0.945 ± 0.016	0.936 ± 0.073	0.901 ± 0.045	0.887 ± 0.1
UniProt Q8NCA5|Q8NCA5-2	1.01 ± 0.056	1.14 ± 0.15	1.18 ± 0.12	1.26 ± 0.14	1.41 ± 0.14	1.64 ± 0.23
URB2 (UniProt Q14146)	1.21 ± 0.1	1.36 ± 0.15	1.61 ± 0.058	1.68 ± 0.11	2.04 ± 0.16	2.19 ± 0.46
UniProt Q8TED0|H0Y8P4|Q8TED0-3	1.18 ± 0.18	1.22 ± 0.11	1.32 ± 0.18	1.43 ± 0.28	1.5 ± 0.24	1.77 ± 0.41
UniProt Q7L590|Q7L590-2|Q5T670	1.01 ± 0.11	1.07 ± 0.059	1.13 ± 0.044	1.01 ± 0.057	1.11 ± 0.12	1.14 ± 0.12
UniProt Q13045|Q13045-2	1.01 ± 0.039	0.985 ± 0.042	0.974 ± 0.03	0.949 ± 0.058	0.976 ± 0.026	0.968 ± 0.051
UniProt Q12872|Q12872-2	1.24 ± 0.083	1.33 ± 0.049	1.5 ± 0.049	1.77 ± 0.068	1.77 ± 0.066	1.93 ± 0.075
UniProt Q15397	1.28 ± 0.054	1.39 ± 0.058	1.53 ± 0.073	1.6 ± 0.13	1.7 ± 0.042	1.96 ± 0.12
